Data published in article PMC4336329 (PLoS ONE, 2015).
Out of some 310,000 compounds screened, about 14,000 (4.5%) showed an effect of 50% or more. Effects have a minus sign here. The sample as a whole holds a higher share of strong results than the screen did.

target: human ether-à-go-go-related gene (hERG) potassium channel (human, UniProt Q12809); experiment: primary screen, population patch clamp on CHO cells stably expressing hERG; higher = less effect of the substance
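Also: peak tail current of the secondary pulse compared with the same well before compound.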

Chain of human ether-à-go-go-related gene (hERG) potassium channel (Q12809 whole entry, looked up): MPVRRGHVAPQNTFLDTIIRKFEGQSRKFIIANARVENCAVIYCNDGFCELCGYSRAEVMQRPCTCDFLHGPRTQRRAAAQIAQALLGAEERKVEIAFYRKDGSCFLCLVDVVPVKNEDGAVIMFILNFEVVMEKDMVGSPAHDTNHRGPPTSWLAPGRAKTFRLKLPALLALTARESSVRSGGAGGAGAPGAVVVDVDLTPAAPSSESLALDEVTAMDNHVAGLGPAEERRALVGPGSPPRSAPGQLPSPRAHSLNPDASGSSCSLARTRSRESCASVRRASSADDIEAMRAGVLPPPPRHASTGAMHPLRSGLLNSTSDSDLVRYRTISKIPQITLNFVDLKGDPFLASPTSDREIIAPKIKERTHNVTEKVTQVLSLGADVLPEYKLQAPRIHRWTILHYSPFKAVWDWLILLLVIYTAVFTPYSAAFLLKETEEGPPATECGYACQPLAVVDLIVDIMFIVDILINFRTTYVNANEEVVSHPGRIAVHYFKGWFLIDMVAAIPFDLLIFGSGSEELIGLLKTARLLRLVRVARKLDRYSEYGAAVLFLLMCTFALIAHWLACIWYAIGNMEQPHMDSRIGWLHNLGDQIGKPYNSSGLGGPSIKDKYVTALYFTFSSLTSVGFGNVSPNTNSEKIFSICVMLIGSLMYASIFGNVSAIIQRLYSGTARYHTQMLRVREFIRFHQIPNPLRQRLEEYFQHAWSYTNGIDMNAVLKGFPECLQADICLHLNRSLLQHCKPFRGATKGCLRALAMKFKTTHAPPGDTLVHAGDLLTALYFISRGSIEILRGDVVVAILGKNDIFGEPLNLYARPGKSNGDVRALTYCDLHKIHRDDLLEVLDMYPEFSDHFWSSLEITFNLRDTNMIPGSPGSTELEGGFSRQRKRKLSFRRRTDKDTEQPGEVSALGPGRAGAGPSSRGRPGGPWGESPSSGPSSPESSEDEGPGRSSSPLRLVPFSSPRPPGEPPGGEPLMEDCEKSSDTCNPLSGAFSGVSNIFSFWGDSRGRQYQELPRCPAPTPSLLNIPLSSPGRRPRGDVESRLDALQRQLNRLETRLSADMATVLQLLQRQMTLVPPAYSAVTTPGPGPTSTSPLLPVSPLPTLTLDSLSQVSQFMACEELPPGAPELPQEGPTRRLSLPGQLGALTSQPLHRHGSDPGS

Going from `C=CCN(CC=C)CCOc1ccc(C)cc1[N+](=O)[O-].O=C(O)C(=O)O` to `Cc1ccc(S(=O)(=O)NN=C2CCC(C(C)(C)C)CC2)cc1[N+](=O)[O-]` (stereo not shown), the “hERG current change (%, negative = inhibition) at 10uM” value rises from -47.3% to -8.37%.

Going from `O=C(Oc1cccc(-n2cnnn2)c1)c1ccco1` to `CC(C)NC(=O)/C(=C/c1ccco1)c1ccccc1`, the “hERG current change (%, negative = inhibition) at 10uM” value falls from 6.57% to -2.25%.

Going from `O=C(COC(=O)Cc1ccsc1)NCc1ccccc1` to `Cc1cccc(NC(=O)CCC(=O)c2cccs2)n1`, the “hERG current change (%, negative = inhibition) at 10uM” value falls from 19.6% to 12%.

First: Clc1ccc(-c2ccc(/C=N/Nc3nncc(-c4ccccc4)n3)o2)cc1
Second: COc1ccc(Nc2nc(N)nc(CSC(=S)N3CCN(c4ccccc4)CC3)n2)cc1
The “hERG current change (%, negative = inhibition) at 10uM” value of the first is higher: 20.8% for the first, 14.1% for the second.

Compared with `Cc1cccc(C)c1NC(=O)CN(C)C(=O)c1cccc(NS(=O)(=O)c2ccccc2)c1`, `COc1ccc(/C=C/C(=O)Oc2cccc(/C=N/NC(=O)COc3c(C)cccc3C)c2)cc1` is higher in “hERG current change (%, negative = inhibition) at 10uM” value: -4.78% for the first, 11.8% for the second.

Going from `Cc1cccc(-c2ocnc2C(=O)Nc2ccccc2C(=O)N2CCCC2)c1` to `Cc1cccc(Nc2nc(N)nc(CN3CCN(c4ccccc4)CC3)n2)c1`, the “hERG current change (%, negative = inhibition) at 10uM” value falls from -37% to -54.5%.

First: COc1ccc(C(=O)Nc2ccc(S(=O)(=O)N3CCCCC3C)cc2)c(OC)c1OC (stereo not shown)
Second: COc1cc(/C=N/N2CCN(c3ccccc3OC)CC2)ccc1OC(C)=O
The “hERG current change (%, negative = inhibition) at 10uM” value of the first is lower: -6.46% for the first, 17.2% for the second.

First: CN(CCNC(=O)C1CCCN(c2ncnc3c2nc2n3CCCCC2)C1)Cc1ccccc1 (stereo not shown)
Second: O=C(NCCc1ccccc1)C1CCCN(c2ncnc3c2nc2n3CCCCC2)C1 (stereo not shown)
The “hERG current change (%, negative = inhibition) at 10uM” value of the first is higher: -29.1% for the first, -59.9% for the second.

Going from `CCOc1ccc(CCNC(=O)C2CCCN(c3ncnc4c3nc3n4CCCCC3)C2)cc1` (stereo not shown) to `Cc1ccc(CCNC(=O)C2CCCN(c3ncnc4c3nc3n4CCCCC3)C2)cc1` (stereo not shown), the “hERG current change (%, negative = inhibition) at 10uM” value rises from -58.6% to -28.7%.

First: CSc1ccc(CCNC(=O)C2CCCN(c3ncnc4c3nc3n4CCCCC3)C2)cc1 (stereo not shown)
Second: CC1CCN(CCNC(=O)C2CCCN(c3ncnc4c3nc3n4CCCCC3)C2)CC1 (stereo not shown)
The “hERG current change (%, negative = inhibition) at 10uM” value of the first is lower: -61.8% for the first, 12.5% for the second.

Compared with `CC1CCCC(C)N1CCCNC(=O)C1CCCN(c2ncnc3c2nc2n3CCCCC2)C1` (stereo not shown), `CCOC(=O)Cc1csc(NC(=O)C(NC(=O)C2CCC(C)CC2)C(C)C)n1` (stereo not shown) is higher in “hERG current change (%, negative = inhibition) at 10uM” value: 8.21% for the first, 23.5% for the second.

First: Cc1cccc(Nc2nc(N)nc(CSC(=S)N3CCOCC3)n2)c1
Second: Cc1cccc(Nc2nc(N)nc(CN3CCN(C)CC3)n2)c1
The “hERG current change (%, negative = inhibition) at 10uM” value of the first is higher: -0.689% for the first, -39.2% for the second.

Compared with `Cc1cccc(Nc2nc(N)nc(CCl)n2)c1`, `Cc1cccc(Nc2nc(N)nc(CN3CCN(c4ccc(F)cc4)CC3)n2)c1` is lower in “hERG current change (%, negative = inhibition) at 10uM” value: -0.698% for the first, -73.3% for the second.

First: COc1cccc(N2CCN(Cc3nc(N)nc(N4CCCc5ccccc54)n3)CC2)c1
Second: COc1cccc(N2CCN(Cc3nc(N)nc(Nc4ccccc4)n3)CC2)c1
The “hERG current change (%, negative = inhibition) at 10uM” value of the first is higher: -45% for the first, -68% for the second.
